Assay results published in PubChem BioAssay (Tox21).
Several values for one entry are separate records, joined by “and”; a condition that tells them apart may be missing. Identical values can stand only once. Records with an inconclusive call do not appear. Activity calls are given as the source filed them. Unless noted, calls follow the shape of the full dose curve.

How the values were obtained:
[1] = Nuclear factor erythroid 2-related factor 2/antioxidant responsive element (Nrf2/ARE) small molecule agonists: luciferase reporter gene qHTS assay in human keratinocytes (AID 1919969); also: nearly all actives have a fitted effect of over 35% in size; also: potency is read from the fitted curve at half-maximal effect
[2] = target: Gonadotropin-releasing hormone receptor (Homo sapiens) (UniProt P30968); experiment: Human gonadotropin-releasing hormone receptor (GnRHR) small molecule agonists, calcium flux assay in GnRHR-HEK293 cells (AID 1920063); also: nearly all actives have a fitted effect of over 35% in size
Chain of Gonadotropin-releasing hormone receptor (Homo sapiens) (P30968 whole entry, looked up): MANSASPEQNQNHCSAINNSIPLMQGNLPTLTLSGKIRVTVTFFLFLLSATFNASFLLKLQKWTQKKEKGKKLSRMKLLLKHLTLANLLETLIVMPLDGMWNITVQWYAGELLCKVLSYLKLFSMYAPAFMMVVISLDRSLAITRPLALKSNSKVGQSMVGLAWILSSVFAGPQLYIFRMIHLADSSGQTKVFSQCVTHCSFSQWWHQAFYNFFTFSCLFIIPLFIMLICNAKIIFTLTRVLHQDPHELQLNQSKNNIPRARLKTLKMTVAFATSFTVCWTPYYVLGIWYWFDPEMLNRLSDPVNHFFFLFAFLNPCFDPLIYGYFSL
Method in brief: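 Intracellular calcium rise is the read-out: engineered human GnRHR HEK293 cells, dye-loaded, are exposed to DMSO-dissolved compounds and fluorescence at Ex/Em 480/540 is tracked for 3 min.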

[3] = target: KiSS-1 receptor (Homo sapiens) (UniProt Q969F8); experiment: Human kisspeptin (KISS1R) small molecule agonists, calcium flux assay in KISS1R-HEK293 cells (AID 1920064; active = well fitted activation curve with a large enough effect in the repeat runs)
Chain of KiSS-1 receptor (Homo sapiens) (Q969F8 whole entry, looked up): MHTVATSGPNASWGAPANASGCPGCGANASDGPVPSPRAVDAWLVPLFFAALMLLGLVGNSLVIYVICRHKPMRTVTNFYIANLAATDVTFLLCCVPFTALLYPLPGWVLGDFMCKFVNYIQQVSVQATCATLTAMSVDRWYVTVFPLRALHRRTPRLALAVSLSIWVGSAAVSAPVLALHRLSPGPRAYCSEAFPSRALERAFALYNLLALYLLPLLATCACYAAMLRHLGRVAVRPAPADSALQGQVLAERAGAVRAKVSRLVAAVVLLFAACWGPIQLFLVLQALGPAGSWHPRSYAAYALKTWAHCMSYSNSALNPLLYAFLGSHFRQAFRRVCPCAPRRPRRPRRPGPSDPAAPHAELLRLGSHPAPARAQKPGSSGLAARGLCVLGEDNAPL
Method in brief: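 Concentration-response testing used 15 concentrations in triplicate on human KISS1R-expressing HEK293 cells. Calcium-dependent fluorescence (Ex/Em 480/540) was followed kinetically for 3 min after compound transfer.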

[4] = G protein-coupled receptor (GPCR) small molecule agonists, calcium flux assay: HEK293 wild type cell line counter screen (AID 1920065)
Method in brief: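 Fluorescence intensity signals activation. After overnight (18 h) culture and a 1 h calcium dye load at 37 C, compounds are added by pin tool and the plate read at 480/540 nm for 3 min in 1 s steps.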

[5] = p53 small molecule agonists, cell-based qHTS assay with human liver microsomes (AID 1963577);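 also: p53 response element beta-lactamase reporter cells with liver microsomes plus NADPH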
Method in brief: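 16 h, 37 C exposure of p53RE-bla cells to compounds with human liver microsomes and NADPH (0.5 mg/mL final each); detection via LiveBLAzer mixture, 2 h dark at room temperature.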

[6] = p53 small molecule agonists, cell-based qHTS assay with rat liver microsomes (AID 1963578)
Method in brief: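 With rat liver microsomes and NADPH present (0.5 mg/mL final each), p53RE-bla cells are treated with compound for 16 h at 37 C. LiveBLAzer detection mixture is then applied for 2 h at room temperature in the dark.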

[7] = p53 small molecule agonists, cell-based qHTS assay with human liver microsomes: qHTS cell viability counter screen (AID 1963579); also: nearly all actives have a fitted effect of over 45% in size; also: potency is read from the fitted curve at half-maximal effect
Method in brief: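 In this multiplexed counter screen, the reporter plates were subsequently treated with CellTiter-Glo so that cell viability, reflected by luminescence, could be recorded for p53RE-bla cells dosed 16 h with compounds under microsomal activation (HLM and NADPH).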

[8] = p53 small molecule agonists, cell-based qHTS assay: qHTS cell viability counter screen (AID 1963581); also: nearly all actives have a fitted effect of over 45% in size; also: potency is read from the fitted curve at half-maximal effect
Method in brief: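 Luminescence from CellTiter-Glo, reflecting ATP content, serves as the cytotoxicity measure; it is taken after the 2 h reporter substrate step in HCT-116 p53RE-bla cells dosed for 16 h at 37 C.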

[9] = p53 small molecule agonists, cell-based qHTS assay (AID 1963582; active = well fitted activation curve with a large enough effect in the signal ratio in the repeat runs, not every such curve was filed as active; the % refers to the signal ratio)
Method in brief: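 After plating, p53RE-bla cells sat 5 h in the incubator; compounds or DMSO vehicle were pinned in; a 16 h incubation at 37 C followed; FRET substrate was added and, 2 h later at RT, fluorescence was measured.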

[10] = target: 5-hydroxytryptamine receptor 2A (Homo sapiens) (UniProt P28223); experiment: 5-hydroxytryptamine receptor 2A (HTR2A) small molecule antagonists, cell-based qHTS assay (AID 1963586); also: nearly all actives have a fitted effect of over 45% in size
Chain of 5-hydroxytryptamine receptor 2A (Homo sapiens) (P28223 whole entry, looked up): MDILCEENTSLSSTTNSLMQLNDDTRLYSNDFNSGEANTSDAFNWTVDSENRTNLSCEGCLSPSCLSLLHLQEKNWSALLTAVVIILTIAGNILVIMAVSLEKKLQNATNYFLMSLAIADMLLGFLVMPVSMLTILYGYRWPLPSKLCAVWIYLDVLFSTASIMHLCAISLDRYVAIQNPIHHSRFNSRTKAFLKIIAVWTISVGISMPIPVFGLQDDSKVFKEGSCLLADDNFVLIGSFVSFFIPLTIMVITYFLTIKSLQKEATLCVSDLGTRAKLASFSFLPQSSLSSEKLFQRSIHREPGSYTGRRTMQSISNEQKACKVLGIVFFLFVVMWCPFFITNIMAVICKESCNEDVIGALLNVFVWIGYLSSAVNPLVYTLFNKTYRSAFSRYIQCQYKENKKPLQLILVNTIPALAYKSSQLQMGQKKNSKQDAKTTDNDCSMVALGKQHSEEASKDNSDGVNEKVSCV
Method in brief: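 CHO cells stably expressing human HTR2A were plated for 18 h at 37 C, then loaded with calcium dye for 1 h. Compounds were preincubated 5 min at room temperature before DOI (4 nM solution) was added. Kinetic fluorescence was read for 3 min.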

[11] = target: 5-hydroxytryptamine receptor 2A (Homo sapiens) (UniProt P28223); experiment: 5-hydroxytryptamine receptor 2A (HTR2A) small molecule agonists, cell-based qHTS assay (AID 1963587); also: nearly all actives have a fitted effect of over 30% in size; also: potency is read from the fitted curve at half-maximal effect
Method in brief: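 Kinetic calcium-flux fluorescence (2 min, 1 sec intervals) after compound addition in agonist mode. HTR2A-CHO cells were cultured 18 h, then dye-loaded 1 h at 37 C.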

[12] = target: Muscarinic acetylcholine receptor M1 (Homo sapiens) (UniProt P11229); experiment: Cholinergic receptor muscarinic 1 (CHRM1) small molecule antagonists, cell-based qHTS assay (AID 1963588); also: nearly all actives have a fitted effect of over 40% in size; also: potency is read from the fitted curve at half-maximal effect
Chain of Muscarinic acetylcholine receptor M1 (Homo sapiens) (P11229 whole entry, looked up): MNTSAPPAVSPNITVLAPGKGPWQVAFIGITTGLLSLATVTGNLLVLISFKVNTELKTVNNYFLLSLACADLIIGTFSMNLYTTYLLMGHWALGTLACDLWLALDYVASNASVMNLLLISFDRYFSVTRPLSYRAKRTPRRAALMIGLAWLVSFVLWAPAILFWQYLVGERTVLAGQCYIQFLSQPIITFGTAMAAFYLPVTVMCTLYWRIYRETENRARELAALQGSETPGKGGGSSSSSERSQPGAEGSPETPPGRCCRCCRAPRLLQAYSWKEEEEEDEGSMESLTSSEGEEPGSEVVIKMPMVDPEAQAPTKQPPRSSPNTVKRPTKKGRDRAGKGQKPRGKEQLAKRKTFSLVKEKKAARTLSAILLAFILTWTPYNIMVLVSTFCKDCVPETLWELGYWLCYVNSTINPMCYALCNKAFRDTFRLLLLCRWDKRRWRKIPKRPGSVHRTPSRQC
Method in brief: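 Compounds were tested at 15 concentrations in three independent runs. Dye-loaded CHRM1-CHO cells were exposed 5 min at room temperature before stimulation by acetylcholine added at 50nM. Intracellular calcium was read kinetically on FDSS for 3 min.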

[13] = target: Muscarinic acetylcholine receptor M1 (Homo sapiens) (UniProt P11229); experiment: Cholinergic receptor muscarinic 1 (CHRM1) small molecule agonists, cell-based qHTS assay (AID 1963589); also: nearly all actives have a fitted effect of over 35% in size
Method in brief: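 Fluorescent calcium dye reports M1 activation in stably transfected CHO cells. Compounds, 15 concentrations, added after 1 h dye loading at 37 C; kinetic reading at 1 sec intervals.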

[14] = cAMP Responsive Elements (CRE) small molecule agonists, cell-based qHTS assay (AID 1963590)
Method in brief: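 Compound exposure lasted 3 h at 37 C/5% CO2 in CRE-bla HEK 293T cells grown in assay medium with 10% dialyzed FBS and 25 mM HEPES. Reporter signal came from LiveBLAzer B/G FRET substrate, 2 h, room temperature.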

[15] = cAMP Responsive Elements (CRE) small molecule antagonists, cell-based qHTS assay (AID 1963591; active = well fitted inhibition curve with a large enough effect in the signal ratio in the repeat runs, not every such curve was filed as active; the % refers to the signal ratio)
Method in brief: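 Stimulation used NKH477 at a final 0.25 uM for 3 h in compound-treated CRE-bla HEK293T cells, seeded 18 h beforehand. Reporter activity was measured with LiveBLAzer B/G FRET substrate after 2 h at room temperature.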

[16] = target: Beta-2 adrenergic receptor (Homo sapiens) (UniProt P07550); experiment: Adrenergic beta2 receptor (ADRB2) small molecule antagonists, cell-based qHTS assay (AID 1963592); also: series mostly up to about 92 µM; nearly all actives have a fitted effect of over 50% in size
Chain of Beta-2 adrenergic receptor (Homo sapiens) (P07550 whole entry, looked up): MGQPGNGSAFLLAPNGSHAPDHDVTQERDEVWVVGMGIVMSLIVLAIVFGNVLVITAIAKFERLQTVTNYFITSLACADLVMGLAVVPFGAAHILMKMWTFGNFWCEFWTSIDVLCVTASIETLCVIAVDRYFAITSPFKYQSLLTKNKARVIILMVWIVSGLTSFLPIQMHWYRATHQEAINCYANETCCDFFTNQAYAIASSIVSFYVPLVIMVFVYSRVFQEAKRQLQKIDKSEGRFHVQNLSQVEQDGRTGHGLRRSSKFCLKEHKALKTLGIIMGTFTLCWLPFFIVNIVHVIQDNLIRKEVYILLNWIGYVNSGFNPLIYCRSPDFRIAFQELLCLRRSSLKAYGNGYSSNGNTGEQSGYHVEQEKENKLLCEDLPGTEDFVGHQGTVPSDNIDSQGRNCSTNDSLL
Method in brief: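 Assay format: CHO-ADRB2 cells, 18-20hr seeding at 37C/5% CO2, then compound plus 1nM isoproterenol agonist mix for 0.5hr RT. Homogeneous time-resolved fluorescence cAMP detection after 1hr, expressed as 665/615 nm ratio.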

[17] = target: D(2) dopamine receptor (Homo sapiens) (UniProt P14416); experiment: Dopamine D2 receptor (DRD2) small molecule agonists, cell-based qHTS assay (AID 1963594); also: nearly all actives have a fitted effect of over 35% in size; also: potency is read from the fitted curve at half-maximal effect
Chain of D(2) dopamine receptor (Homo sapiens) (P14416 whole entry, looked up): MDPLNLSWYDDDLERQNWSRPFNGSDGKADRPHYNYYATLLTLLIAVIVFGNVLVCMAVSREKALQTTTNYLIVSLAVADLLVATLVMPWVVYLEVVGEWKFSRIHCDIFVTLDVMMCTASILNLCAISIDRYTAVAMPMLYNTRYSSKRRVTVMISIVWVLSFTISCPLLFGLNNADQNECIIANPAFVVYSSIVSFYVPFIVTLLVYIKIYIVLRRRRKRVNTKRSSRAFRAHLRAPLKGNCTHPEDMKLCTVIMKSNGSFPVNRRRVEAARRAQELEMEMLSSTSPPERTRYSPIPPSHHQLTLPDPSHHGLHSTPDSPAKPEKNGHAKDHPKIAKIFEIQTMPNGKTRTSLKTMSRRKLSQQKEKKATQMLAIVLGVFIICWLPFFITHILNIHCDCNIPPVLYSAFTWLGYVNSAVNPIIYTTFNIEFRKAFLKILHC
Method in brief: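 cAMP accumulation in DRD2-HEK293 cells measured by HTRF after 1 h detection; compounds added 10 min before NKH477 (200nM […]) forskolin-analogue stimulation, 30 min at room temperature, with Ro20-1724 present at 0.1 mM final.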

[18] = target: D(2) dopamine receptor (Homo sapiens) (UniProt P14416); experiment: Dopamine D2 receptor (DRD2) small molecule antagonists, cell-based qHTS assay (AID 1963595; active = well fitted inhibition curve with a large enough effect in the signal ratio in the repeat runs, with a control signal flat; the % refers to the signal ratio; also: potency is read from the fitted curve at half-maximal effect)
Method in brief: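 Readout: HTRF cAMP, cAMP-d2 competing with cellular cAMP for anti-cAMP cryptate, read after 1 h. Cells: DRD2-HEK293. Conditions: 0.1 mM Ro20-1724, 12 nM quinpirole, 200 nM NKH477, 30 min RT.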

[19] = p53 small molecule agonists, cell-based qHTS assay with rat liver microsomes: qHTS cell viability counter screen (AID 1963580); also: nearly all actives have a fitted effect of over 45% in size; also: potency is read from the fitted curve at half-maximal effect
Method in brief: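 Cytotoxicity counter screen: intracellular ATP read by CellTiter-Glo luminescence in the p53 reporter wells. HCT-116 p53RE-bla cells were treated for 16 h at 37 C alongside rat liver microsomes and NADPH, each 0.5 mg/mL final.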

[20] = target: Beta-2 adrenergic receptor (Homo sapiens) (UniProt P07550); experiment: Adrenergic beta2 receptor (ADRB2) small molecule agonists, cell-based qHTS assay (AID 1963593);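 also: CHO cells stably overexpressing human ADRB2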
Method in brief: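 CHO cells stably over-expressing ADRB2 were plated overnight at 37C, then dosed with compounds plus a stimulation mix containing 100uM IBMX and 25uM Ro-20-1724 for 0.5hr at room temperature. cAMP was measured by HTRF competition, 1hr.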

Measured: Potency

Nc1ccc([N+](=O)[O-])c(N)c1
inactive: [1] | [2] | [3] | [4] | [5] | [6] | [7] | [8] | [9] | [10] | [11] | [12] | [13] | [14] | [15] | [16] | [17] | [18]

c1cc(CN2CCCCC2)cc(OCCCNc2nc3ccccc3s2)c1
active: [12] 5.79 µM
inactive: [1] | [2] | [3] | [4] | [5] | [6] | [7] | [19] | [8] | [11] | [13] | [14] | [17]

CCCCCCCC/C=C\CCCCCCCC(=O)N(C)CC(=O)O
active: [1] 54.5 µM
inactive: [2] | [3] | [4] | [5] | [6] | [7] | [19] | [9] | [10] | [12] | [13] | [16] | [20] | [17] | [18]

COc1ccc(N=Nc2cc(C)c(N=Nc3ccc(S(=O)(=O)O)cc3)cc2OC)cc1
inactive: [1] | [2] | [3] | [4] | [5] | [6] | [7] | [8] | [9] | [10] | [11] | [12] | [13] | [14] | [17] | [18]

Cc1cccc(O)c1N
inactive: [2] | [3] | [4] | [5] | [6] | [7] | [19] | [9] | [10] | [11] | [13] | [15] | [16] | [17] | [18]
active: [1] 30.9 µM

CCOc1cccc(-n2cc(C(=O)N3CCN(c4cc(C(=O)O)c5ccccc5c4)CC3)nc2-c2ccc(C)cc2)c1
active: [7] 17.4 µM | [19] 24.6 µM | [8] 24.6 µM | [11] 0.0933 µM | [17] 65.5 µM
inactive: [1] | [2] | [3] | [4] | [5] | [6] | [13] | [18]

COc1ccc(-c2cc(=S)ss2)cc1
active: [1] 33.5 µM
inactive: [2] | [3] | [4] | [5] | [6] | [7] | [19] | [12] | [13] | [14] | [15] | [16] | [20] | [17] | [18]

C=CC(=O)OCCCCCCOC(=O)C=C
inactive: [2] | [3] | [4] | [5] | [6] | [7] | [19] | [8] | [10] | [11] | [12] | [13] | [15] | [16] | [17]
active: [1] 27.6 µM and 24.3 µM

CC(C)CCCCCCCOC(=O)c1ccc(C(=O)OCCCCCCCC(C)C)c(C(=O)OCCCCCCCC(C)C)c1
active: [1] 24 µM | [7] 16 µM
inactive: [2] | [3] | [4] | [5] | [6] | [8] | [9] | [11] | [12] | [13] | [14] | [15] | [16] | [17] | [18]

CN(C)CC/C=C1\c2ccccc2Sc2ccc(Cl)cc21
active: [18] 0.531 µM
inactive: [1] | [2] | [3] | [4] | [5] | [6] | [7] | [19] | [8] | [11] | [12] | [13] | [15] | [16] | [17]

O=C1c2ccccc2C(=O)c2c(O)c(O)cc(O)c21
inactive: [1] | [2] | [3] | [4] | [5] | [6] | [7] | [19] | [8] | [10] | [11] | [12] | [16] | [20] | [17] | [18]

OC(CCN1CCCCC1)(c1ccccc1)C1CC2C=CC1C2 (configuration not stated)
inactive: [1] | [2] | [3] | [4] | [5] | [6] | [7] | [8] | [9] | [10] | [11] | [13] | [16] | [20] | [17] | [18]
active: [12] 0.0013 µM

c1ccc(-c2ccc(C(c3ccccc3)n3ccnc3)cc2)cc1 (configuration not stated)
active: [1] 29.8 µM
inactive: [2] | [3] | [4] | [5] | [6] | [7] | [19] | [8] | [11] | [13] | [14] | [20] | [18]

Cc1cccc(Br)c1
active: [1] 24.5 µM | [7] 20.6 µM
inactive: [2] | [3] | [4] | [5] | [6] | [19] | [10] | [11] | [13] | [16] | [20] | [18]

Nc1ccc(N)c2c1C(=O)c1ccccc1C2=O
inactive: [1] | [2] | [3] | [4] | [5] | [6] | [7] | [19] | [8] | [12] | [13] | [14]

CCOc1ccc2nc3cc(N)ccc3c(N)c2c1
inactive: [2] | [3] | [4] | [5] | [6] | [7] | [19] | [8] | [10] | [11] | [12] | [13] | [16] | [17] | [18]
active: [1] 29.8 µM
